# Inconclusive results are not listed. A call without a number means that no potency is given here. Calls of active or inactive are those of the source. Calls follow the shape of the dose curve; as a rule, active = well fitted cell-killing curve with a large enough effect; inconclusive = small, poorly fitted or top-dose-only effect, or effect the other way; inactive = flat fitted curve, though single readings scatter.
# Experiment: qHTS for Inhibitors of ATXN expression: Validation of Cytotoxic Assay (AID 588349)
# Conditions: cytotoxicity counter-screen for ATXN expression inhibitors, cell viability; series mostly up to 57.1 µM
# Excerpt: Spinocerebellar ataxia type 2 (SCA2) is a multisystem neurodegenerative disease caused by a dominantly-acting mutation leading to expansion of a polyQ domain in the ataxin-2 protein (ATXN2). SCA2 patients develop progressive ataxia and later lose function in other neuronal systems. Prominent parkinsonian signs develop in some patients. Similar to many neurodegenerative disorders, no symptomatic or disease-modifying treatments are known.
# The primary objective of project is to identify compounds inhibiting ATXN2 expression and to test them for efficacy in SCA2 mouse models. To this end, in a collaboration between Dr. Daniel Scoles and scientists at NCGC, a cell-based assay adapted to high-throughput screening has been developed to screen the NIH Molecular Libraries Small Molecule Repository (MLSMR). Confirmed qHTS active compounds will be tested for toxicity against the human neuron-like SH-SY5Y cell line. This line is the parental cell type used to generate the transgenic line used in the primary assay, and so should provide an isogenic control to test the inherent toxicity of qHTS actives.
# NIH Chemical Genomics Center [NCGC]
# NIH Molecular Libraries Probe Centers Network [MLPCN]
# Assay Submitter (PI): Stefan Pulst and Daniel Scoles, University of Utah
# […] cultured cells will be dosed with titrated compounds and incubated for 72 hr at 37 degrees C. Toxicity will be assessed using the CellTiter Glo kit (Promega), which uses intracellular ATP concentration as a viability marker.
# Potency is read from the fitted curve at half-maximal effect.
row,Structure (SMILES),Potency
1,CCCN(CC1CC1)c1nc(C)nc(Nc2c(Cl)cc(Cl)cc2Cl)c1Cl,inactive
2,Cc1ccccc1CNc1ncnc2c1ncn2C1OC(CO)C(O)C1O (stereo not given),inactive
3,OC[C@H]1O[C@@H](n2cnc3c(Nc4ccccc4)ncnc32)[C@H](O)[C@@H]1O,inactive
4,COc1cccc(OC)c1OCCNCC1COc2ccccc2O1 (stereo not given),inactive
5,NC[C@@H]1O[C@H](C23CC4CC(CC(C4)C2)C3)Cc2c1ccc(O)c2O,31.6 µM (active)
6,Nc1nc(SCc2ccc([N+](=O)[O-])cc2)c2ncn([C@@H]3O[C@H](CO)[C@@H](O)[C@H]3O)c2n1,inactive
7,O=C1NC(=O)/C(=C/c2ccc3nccnc3c2)S1,inactive
8,O=C(c1ccc(OCCCc2cnc[nH]2)cc1)C1CC1,inactive
9,COc1cc2c(CCNC(C)=O)c[nH]c2cc1Cl,inactive
10,Clc1ccc(N2CCN(Cc3c[nH]c4ncccc34)CC2)cc1,inactive
11,C[N+](C)(CCCCCC[N+](C)(C)CCCN1C(=O)c2cccc3cccc(c23)C1=O)CCCN1C(=O)c2cccc3cccc(c23)C1=O,inactive
12,O=C1O/C(=C/Br)CCC1c1cccc2ccccc12 (stereo not given),31.6 µM (active)
13,NC[C@H]1O[C@@H](n2cnc3c(N)ncnc32)[C@H](O)[C@@H]1O,inactive
14,O=C(Nc1ccccc1)c1cc([N+](=O)[O-])ccc1Cl,inactive
15,C[N+](C)(C)CCOP(=O)(O)OP(=O)([O-])OC[C@H]1O[C@@H](n2ccc(N)nc2=O)[C@H](O)[C@@H]1O,inactive
16,N=C(N)SCCc1ccc(CCSC(=N)N)cc1,inactive
17,CN1CC(=O)N/C1=N/C(=O)Nc1cccc(Cl)c1,inactive
18,CCc1c(C(=O)NCCc2ccc(N3CCCCC3)cc2)[nH]c2ccc(Cl)cc12,inactive
19,CC(COc1ccc(/C=C/c2ccccc2)cc1)[N+](C)(C)C (stereo not given),inactive
20,COc1cc(C(O)CO)ccc1OS(=O)(=O)O (stereo not given),inactive

row,Structure (SMILES),Potency
1,CC(=O)N[C@H](C(=O)O)C(C)(C)SN=O,inactive
2,N[C@@H](CC(=O)O)C(=O)O,inactive
3,O=C1/C(=C/c2ccsc2)CC/C1=C\c1cccs1,inactive
4,NCCNC(=O)c1ncsc1-c1cccc(F)c1,inactive
5,NC(=S)c1ccc[n+]([C@@H]2O[C@@H](COP(=O)([O-])OP(=O)(O)OC[C@H]3O[C@@H](n4cnc5c(N)ncnc54)[C@H](OP(=O)(O)O)[C@@H]3O)C(O)C2O)c1 (stereo not given in full),inactive
6,COc1cccc(C(=O)NCCN2CCN(c3ccc(Cl)cc3)CC2)c1,inactive
7,CC1OC1P(=O)(O)O (stereo not given),inactive
8,CC1CN(S(=O)(=O)c2cccc3cnccc23)CCN1 (stereo not given),inactive
9,c1ccc(-c2ccccn2)nc1,inactive
10,NCCCS(=O)(=O)O,inactive
11,CN1C2CCC1CC(OC(=O)C(O)c1ccccc1)C2 (stereo not given),inactive
12,O=[N+]([O-])c1ccc(CSc2ncnc3c2ncn3[C@@H]2O[C@H](CO)[C@@H](O)[C@H]2O)cc1,inactive
13,O=C(O)CC1CCCc2ccccc2C1O (stereo not given),inactive
14,CCCCN1CCC(n2c(=O)[nH]c3ccccc32)CC1,inactive
15,CN(C)C(N)=NCCC[C@H](N)C(=O)O,inactive
16,Cc1ccc(C(=O)O[C@H](C(=O)O)[C@@H](OC(=O)c2ccc(C)cc2)C(=O)O)cc1 (tested in a mixture with another compound),inactive
17,OC[C@H]1O[C@@H](n2cnc3c(NC4CCCCC4)ncnc32)[C@H](O)[C@@H]1O,inactive
18,O=C(O)[C@@H]1C[C@@H](C(=O)O)N1,inactive
19,NC(=O)C1=CN(C2OC(COP(=O)(O)OP(=O)(O)OC[C@H]3O[C@@H](n4cnc5c(N)ncnc54)[C@H](OP(=O)(O)O)[C@@H]3O)C(O)C2O)C=CC1 (stereo not given in full),inactive
20,O=C(c1cc(O)c(O)c([N+](=O)[O-])c1)c1ccccc1F,inactive
